These results are taken from PubChem BioAssay.

Activity calls are given as the source filed them.

The nature of test [1]: compound effects on lung adenocarcinoma cell viability – A549, calcein-AM fluorescence, 48 h, basal, profiling panel (AID 1162). Further: test concentration not given here. To be noted: higher = more signal.
Test [2] in a line: compound effects on differentiated 3T3-L1 adipocyte viability – cell-based, 3T3-L1 adipocytes, calcein-AM fluorescence, 48 h, basal, profiling panel (AID 1163). Further: test concentration not given here. To be noted: 3T3-L1 adipocytes viability, higher = more signal.
A short description of test [3]: compound effects on hepatocellular carcinoma cell viability – HepG2, calcein-AM fluorescence, 48 h, basal, profiling panel (AID 1164). Further: test concentration not given here. To be noted: higher = more signal.
A short description of test [4]: compound effects on multiple myeloma cell viability – MM1S, calcein-AM fluorescence, 48 h, basal, profiling panel (AID 1165).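 Further: viability of MM1S multiple myeloma cells under basal unstimulated conditions; test concentration not given here.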 To be noted: higher = more signal.
Test [5] can be described thus: calcein-AM signal in unstimulated myeloma cells – cell-based, calcein-AM fluorescence, 48 h, PK04 Diversity Set, profiling panel (AID 1166).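 Further: cells grown under basal conditions without added stimulus; test concentration not given here.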 To be noted: RPMI8226 myeloma viability, higher = more signal.
Test [6] in a line: JC-1 mitochondrial signal, unstimulated HepG2 cells – cell-based, JC-1 fluorescence, 24 h, 100 nL compound, profiling panel (AID 1167). Further: test concentration not given here. The settings on record: HepG2 mitochondrial potential, higher = more signal.
Test [7] in a line: JC-1 mitochondrial signal, unstimulated adipocytes – cell-based, JC-1 fluorescence, 3T3-L1 adipocytes, 24 h, 100 nL compound, profiling panel (AID 1168). Further: test concentration not given here. To be noted: JC-1 mitochondrial fluorescence, higher = more signal, called active from +8 up or from −8 down.
Test [8] in a line: JC-1 mitochondrial signal, unstimulated myeloma cells – cell-based, JC-1 fluorescence, RPMI8226, 24 h, 100 nL compound, profiling panel (AID 1169). Further: test concentration not given here. The settings on record: JC-1 mitochondrial potential fluorescence, higher = more signal.
Test [9] in a line: JC-1 mitochondrial signal, unstimulated MM1S myeloma – cell-based, JC-1 fluorescence, 24 h, 100 nL compound, profiling panel (AID 1170). Further: test concentration not given here. The settings on record: MM1S mitochondrial potential, higher = more signal.
A short description of test [10]: resazurin metabolic signal in A549 cells – cell-based, resazurin fluorescence, 24 h, PK04 Diversity Set, profiling panel (AID 1171). Further: test concentration not given here. The settings on record: A549 viability, higher = more signal, called active from +8 up or from −8 down. For orientation: Resazurin is reduced to fluorescent resorufin, in cell work by metabolically active cells.
Test [11] in a line: resazurin metabolic signal in HepG2 cells – cell-based, resazurin fluorescence, 24 h, PK04 Diversity Set, profiling panel (AID 1172). Further: test concentration not given here. To be noted: HepG2 viability, higher = more signal.
Test [12] can be described thus: budding yeast growth changes without added modifier – OD600, strain BY4716, 24 h, basal condition, primary screen (AID 1173). The settings on record: S. cerevisiae BY4716 growth, OD600, 24 h; higher = more signal, called active from +8 up or from −8 down.
Test [13] can be described thus: viability profiling in MM1S myeloma cells – cell-based, resazurin fluorescence, basal, 24 h, PK04 Diversity Set, profiling panel (AID 1174). Further: test concentration not given here. The settings on record: higher = more signal, called active from +8 up or from −8 down.
Test [14] deals with Dihydroorotate dehydrogenase (quinone), mitochondrial (Plasmodium falciparum (isolate 3D7)) (UniProt Q08210). Description: inhibition of P. falciparum DHODH – biochemical, C-terminal His tag, absorbance 600 nm, primary screen (AID 1175).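 Further: recombinant parasite enzyme with a five histidine tag at its C terminus; test concentration not given here.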 The settings on record: PfDHODH enzyme, DCIP absorbance 600 nm; higher = more signal, called active from +8 up or from −8 down.
Dihydroorotate dehydrogenase (quinone), mitochondrial (Plasmodium falciparum (isolate 3D7)), sequence (Q08210 whole entry, looked up): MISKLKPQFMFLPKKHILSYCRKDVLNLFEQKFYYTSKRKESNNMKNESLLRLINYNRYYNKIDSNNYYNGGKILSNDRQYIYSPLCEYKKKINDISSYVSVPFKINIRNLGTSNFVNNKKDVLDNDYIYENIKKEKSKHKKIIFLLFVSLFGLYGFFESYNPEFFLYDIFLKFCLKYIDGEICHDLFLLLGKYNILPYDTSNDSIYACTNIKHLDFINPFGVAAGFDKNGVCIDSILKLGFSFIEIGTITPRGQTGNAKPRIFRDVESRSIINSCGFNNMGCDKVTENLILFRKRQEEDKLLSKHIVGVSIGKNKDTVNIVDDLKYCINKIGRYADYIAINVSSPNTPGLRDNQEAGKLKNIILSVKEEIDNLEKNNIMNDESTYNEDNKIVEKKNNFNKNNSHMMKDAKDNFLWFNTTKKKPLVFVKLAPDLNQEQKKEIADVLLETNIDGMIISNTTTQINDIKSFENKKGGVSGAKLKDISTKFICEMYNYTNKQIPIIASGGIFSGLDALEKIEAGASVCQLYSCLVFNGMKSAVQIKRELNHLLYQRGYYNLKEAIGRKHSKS
Test [15] can be described thus: growth modulation of vineyard yeast isolate – strain RM11-1a, OD600, basal, 24 h, primary screen (AID 1177).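 Further: cultures grown under basal conditions with no added stressor; test concentration not given here.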 The settings on record: S. cerevisiae RM11-1a growth, OD600, 24 h; higher = more signal, called active from +8 up or from −8 down.
Test [16] in a line: growth of efflux-deficient E. coli DRC39 – strain DRC39, OD650, 24 h, E. coli filamentation inducers, primary screen (AID 1178).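 Further: growth measured as culture turbidity by optical density at 650 nm; test concentration not given here.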 The settings on record: E. coli DRC39 acrAB, higher = more signal, called active from +8 up or from −8 down.
The nature of test [17]: growth of efflux-deficient E. coli DRC39 – strain DRC39, OD650, 48 h, E. coli filamentation inducers, primary screen (AID 1179).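 Further: screen aims at cell division blockers that make cells filament.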 The settings on record: E. coli DRC39 delta-acrAB growth, higher = more signal, called active from +8 up or from −8 down.
Test [18] is described as follows: viability profiling in RPMI8226 myeloma cells – cell-based, resazurin fluorescence, basal, 24 h, PK04 Diversity Set, profiling panel (AID 1180).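 Further: RPMI8826 multiple myeloma cell line at 5000 cells per well; test concentration not given here.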 To be noted: higher = more signal.
Test [19] deals with E3 ubiquitin-protein ligase XIAP (Homo sapiens) (UniProt P98170). Description: small molecules binding XIAP protein – biophysical, small-molecule microarray, fluorescence 635 nm, primary screen (AID 1181).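 Further: score merges 667 nm emission and signal to noise over triplicate slides.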 The settings on record: higher = more signal.
E3 ubiquitin-protein ligase XIAP (Homo sapiens), sequence (P98170 whole entry, looked up): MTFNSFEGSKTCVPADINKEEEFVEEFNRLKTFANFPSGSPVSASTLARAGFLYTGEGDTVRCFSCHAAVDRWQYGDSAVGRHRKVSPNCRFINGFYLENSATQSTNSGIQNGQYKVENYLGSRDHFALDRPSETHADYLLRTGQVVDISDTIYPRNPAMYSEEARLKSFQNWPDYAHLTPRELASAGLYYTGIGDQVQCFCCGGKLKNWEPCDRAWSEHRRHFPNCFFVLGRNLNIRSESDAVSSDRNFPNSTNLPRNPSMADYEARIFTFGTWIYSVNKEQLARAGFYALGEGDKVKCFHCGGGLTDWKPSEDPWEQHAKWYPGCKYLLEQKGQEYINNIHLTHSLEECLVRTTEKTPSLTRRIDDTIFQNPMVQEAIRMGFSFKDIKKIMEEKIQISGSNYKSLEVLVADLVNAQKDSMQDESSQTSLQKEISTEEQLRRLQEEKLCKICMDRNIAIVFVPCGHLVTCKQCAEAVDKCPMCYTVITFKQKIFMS

Consider `CCN1C(C)=C(C(=O)OC)[C@@H](c2ccccc2)N2C(=O)[C@@]3(C(=O)OC)O[C@@]12[C@@H]1C(=O)N(C)C(=O)[C@@H]13`, for which the z-score in test [1] was 0.0516; in test [2] it was 0.59; in [3], -0.616; in [4], -1.51; in [5] it was 0.68; in test [6], 0.684. For the same compound, the z-score was 1.15 (inactive) in [7]; 0.644 in test [8]; -0.196 in test [9]; 0.363 (inactive) in test [10]; 0.976 in test [11]; -0.684 (inactive) in [12]. Moreover, the z-score in [13] was 0.947 (inactive); in test [15], 0.335 (inactive); in test [16], -0.234 (inactive); in test [17], -0.992 (inactive); in test [18] it was 1.09. In addition, the composite z-score in test [14] was 1.18 (inactive); in test [19] it was -0.0454.

Consider `COc1ccc([Si](C)(C)[C@H]2[C@H](CCO)O[C@@]3(C(=O)N(Cc4ccc(N5CCCCC5=O)cc4)c4ccccc43)[C@@H]2C)cc1`, for which the z-score in test [1] was -0.124; in [2], 0.705; in test [3], -0.263; in [4] it was -2.59; in test [5] it was -0.628; in test [6], 1.05. For the same compound, the z-score in [7] was 1.04 (inactive); in test [8], -0.48; in test [9], -0.119; in test [10] it was -2.32 (inactive); in test [11], -1.69; in test [12], -1.07 (inactive). For the same compound, the z-score was -7.58 (inactive) in test [13]; 2 (inactive) in test [15]; 2.18 (inactive) in [16]; -0.0822 (inactive) in test [17]; -2.73 in [18]. For the same compound, the composite z-score is -5.37 (inactive) in test [14] and 0.0223 in [19].

Regarding `CC(C)N1CC=CC23O[C@@H]4/C=C\CCCOC(=O)C4[C@H]2C(=O)N(CCCCCO)[C@@H]3C1=O` (stereo partly specified), the z-score in test [1] was 0.196; in test [2], 1.24; in test [3], 0.791; in test [4], 1.64; in [5], 0.0268; in [6], 0.446. The z-score in test [7] is 1.31 (inactive); in [8], -0.197; in [9], 0.599; in test [10] it was 0.929 (inactive); in test [11], 0.46; in test [12], -1.08 (inactive). Besides, the z-score is 1.35 (inactive) in [13]; -0.354 (inactive) in test [15]; 1.26 (inactive) in test [16]; 1.29 (inactive) in [17]; 1.13 in [18]. Also, the composite z-score in test [14] was 0.623 (inactive); in test [19] it was 0.973.

As to `C=CCC(OC(C)=O)[C@@H]1[C@@H](N(Cc2ccc(-c3ccccc3)cc2)C(=O)c2ccc(C)cc2)c2cc(OCCCO)ccc2N1C(=O)c1ccc(-c2ccccc2)cc1` (stereo partly specified), the z-score in [1] was 3.37; in test [2] it was 0.626; in test [3], 1.87; in [4] it was -0.732; in test [5], 0.887; in test [6], 4.05. The z-score is 1 (inactive) in test [7]; -0.454 in test [8]; 1.22 in [9]; 2.47 (inactive) in test [10]; 2.15 in [11]; -1.71 (inactive) in test [12]. The z-score in test [13] is 1.55 (inactive); in [15] it was -3.45 (inactive); in test [16], 2.05 (inactive); in test [17], 1.27 (inactive); in test [18] it was 1.51. Also, the composite z-score is -1.08 (inactive) in test [14] and -0.467 in [19].

Turning to `C[C@H]1COC(=O)[C@@H]2CCCN2C(=O)[C@@H](C)COC(=O)[C@@H]2CCCN2C1=O`, the z-score in test [1] is 0.507; in [2], 0.442; in [3], -0.178; in test [4] it was 0.323; in test [5] it was -0.0243; in test [6], 0.799. Moreover, the z-score was 0.085 (inactive) in [7]; -0.108 in test [8]; 0.0551 in test [9]; 1.5 (inactive) in [10]; 0.678 in [11]; -0.978 (inactive) in [12]. For the same compound, the z-score in test [13] was 0.93 (inactive); in test [15], -0.691 (inactive); in [16], 0.825 (inactive); in [17], -0.0322 (inactive); in [18] it was 0.73. The composite z-score is -0.0223 (inactive) in test [14] and -0.294 in [19].

In the case of `C[C@@H]1CC[C@H]2C(=O)N3[C@@H](CC[C@@H](C)[C@@H]3c3cccc(N4CCOCC4)c3)C(=O)N2[C@H]1c1cccc(Br)c1`, the z-score in [1] was 1.56; in test [2], 1.4; in test [3] it was 0.273; in test [4] it was -0.775; in test [5], -1.3; in test [6] it was 3.04. Besides, the z-score is 0.37 (inactive) in test [7]; -0.779 in test [8]; 0.521 in test [9]; 1.36 (inactive) in test [10]; 1.05 in [11]; -1.89 (inactive) in test [12]. In addition, the z-score in test [13] was 0.328 (inactive); in test [15], -0.123 (inactive); in test [16] it was 0.401 (inactive); in test [17], 0.238 (inactive); in test [18] it was 1.37. For the same compound, the composite z-score in test [14] is -0.0779 (inactive); in [19], -0.111.

Regarding `CO[C@H]1COC(=O)[C@@H](Cc2ccccc2)NC(=O)[C@@H](C)COC(=O)CC=C[C@@H]1C`, the z-score in test [1] was 0.899; in test [2], 0.172; in [3], 0.662; in test [4], 0.221; in test [5] it was 0.373; in test [6], 0.606. Further, the z-score in test [7] was 0.0117 (inactive); in test [8], 0.175; in [9], 0.662; in [10], 1.2 (inactive); in test [11] it was 0.344; in [12], -1.14 (inactive). Besides, the z-score was 1.1 (inactive) in test [13]; -0.213 (inactive) in test [15]; 1.24 (inactive) in test [16]; 0.639 (inactive) in [17]; 0.763 in test [18]. The composite z-score is 0.0602 (inactive) in test [14] and 0.785 in [19].

`[N-]=[N+]=Nc1ccccc1C[C@@]1(C(=O)N2CCOCC2)N=C(c2ccc(OCCCO)cc2)O[C@@H]1c1ccccc1N=[N+]=[N-]`: the z-score in test [1] is -0.71; in test [2], 0.271; in [3] it was -1.19; in [4], -3.45; in test [5], -4.53; in [6] it was 0.925. Moreover, the z-score in [7] is 1.98 (inactive); in test [8], -1.23; in test [9], -1.54; in test [10] it was -1.32 (inactive); in [11], -0.133; in [12], -2.54 (inactive). Besides, the z-score in test [13] was -1.93 (inactive); in test [15], 0.0278 (inactive); in [16], 1.08 (inactive); in test [17] it was 0.115 (inactive); in test [18], -3.91. In addition, the composite z-score was -0.489 (inactive) in [14] and -0.256 in test [19].

`COc1cc(CO)cc(I)c1O[C@H]1C=C(C(=O)NCCO)C[C@@H](NCCc2c[nH]c3ccccc23)[C@@H]1O`: the z-score in test [1] is 1.74; in [2] it was -0.335; in test [3], 0.0706; in test [4], -0.68; in test [5] it was -0.391; in test [6], -1.01. The z-score in test [7] was 1.01 (inactive); in test [8], 0.166; in test [9], -0.389; in test [10] it was 0.279 (inactive); in test [11] it was 0.507; in test [12], -8.04 (active). Further, the z-score is 0.221 (inactive) in test [13]; 0.216 (inactive) in test [15]; 2.21 (inactive) in test [16]; -0.41 (inactive) in [17]; 0.848 in test [18]. For the same compound, the results for the composite z-score in test [14] and in test [19] were 1.23 (inactive) and -0.242, respectively.
